Assay results from the supplement of paper PMC4022240.
± gives the standard deviation.

T1: HaloTag-ATRX ADD domain (163-292)
T1 chain: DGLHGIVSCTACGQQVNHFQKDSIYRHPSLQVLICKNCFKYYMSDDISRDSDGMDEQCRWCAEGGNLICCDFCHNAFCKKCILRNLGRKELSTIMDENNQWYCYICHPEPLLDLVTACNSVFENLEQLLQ


Assays:
Assay in all cases: peptide microarray binding signal (635 nm), min-max normalized on array (fraction of array maximum); higher = stronger binding
Conditions in all cases: peptide region: Unmod H1 variant
[1] = target: T1, HaloTag-ATRX ADD domain (163-292)
Method in brief: (§1)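 Arrays carried histone 13-mer peptide–cellulose conjugates printed in triplicate on nitrocellulose alongside a Cy3 tracer. After overnight blocking at 4°C, they were incubated for 1 h at 4°C with biotin-labelled HaloTag reader fusions (10 nM to 1 μM) plus streptavidin-Alexa Fluor 647, or with rabbit histone antibodies (1:10,000 to 1:2,000) plus anti-rabbit Alexa 647. Scanning on an Axon GenePix 4000B used 635 nm for signal and 532 nm for misprints. The binding signal reported is each triplicate's mean spot intensity after per-library min-max scaling.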

[2] = target: HaloTag-ING2 PHD (mouse Ing2 200-280)
Method in brief: as §1

[3] = target: anti-H3K4me3 antibody ab8580
Method in brief: as §1

[4] = target: anti-H3K9me3 antibody ab8898
Method in brief: as §1

[5] = binder concentration: 1:2,000 dilution
[6] = binder concentration: 1:10,000 dilution

| Binder | peptide microarray binding signal ([1]; binder concentration: 50 nM) | peptide microarray binding signal ([1]; binder concentration: 500 nM) | peptide microarray binding signal ([2]; binder concentration: 10 nM) | peptide microarray binding signal ([2]; binder concentration: 100 nM) | peptide microarray binding signal [3, 5] | peptide microarray binding signal [3, 6] | peptide microarray binding signal [4, 5] | peptide microarray binding signal [4, 6] |
| --- | --- | --- | --- | --- | --- | --- | --- | --- |
| IVQAASSSKERGG [Unmod H1 variant I V Q A A S S S K E R G G] | 0.0196 ± 0.0029 | 0.0152 ± 0.00061 | 0.0112 ± 0.00078 | 0.0197 ± 0.0013 | 0.00279 ± 6.5e-05 | 0.00708 ± 0.00071 | 0.00216 ± 0.00024 | 0.00306 ± 0.00012 |
| YDVEKNNSRIKLG [Unmod H1 variant Y D V E K N N S R I K L G] | 0.0163 ± 0.00037 | 0.0175 ± 0.00085 | 0.00841 ± 0.00067 | 0.0132 ± 0.00014 | 0.000944 ± 1.6e-05 | 0.00114 ± 3e-05 | 0.000453 ± 1.5e-05 | 0.00075 ± 1.6e-05 |
| IKLGIKSLVSKGT [Unmod H1 variant I K L G I K S L V S K G T] | 0.0221 ± 0.0027 | 0.0236 ± 0.00098 | 0.00656 ± 0.00055 | 0.0191 ± 0.0018 | 0.00147 ± 3.9e-05 | 0.00262 | 0.00109 ± 2.9e-05 | 0.001441 ± 1.4e-05 |
| PAGPSVSELIVQA [Unmod H1 variant P A G P S V S E L I V Q A] | 0.0127 ± 0.00021 | 0.00367 ± 0.00014 | 0.00203 ± 3.6e-05 | 0.00177 ± 3.1e-05 | 0.00111 ± 0.00011 | 0.00097 ± 2.6e-05 | 0.000438 ± 1.7e-05 | 0.00075 ± 7.9e-06 |
| ASAAPEKPLAGKK [Unmod H1 variant A S A A P E K P L A G K K] | 0.0171 ± 0.0014 | 0.0163 ± 0.00078 | 0.00603 ± 0.00016 | 0.0206 ± 0.0028 | 0.00151 ± 4.1e-05 | 0.00262 ± 0.00011 | 0.000891 ± 5.9e-05 | 0.00115 ± 2e-05 |
| ERGGVSLAALKKA [Unmod H1 variant E R G G V S L A A L K K A] | 0.0175 ± 0.00043 | 0.0165 ± 0.00037 | 0.0122 ± 0.00043 | 0.0252 ± 0.0017 | 0.00283 ± 4.9e-05 | 0.00496 ± 0.00014 | 0.00225 ± 8.6e-05 | 0.00283 ± 4.9e-05 |
| AGKKAKKPAKAAA [Unmod H1 variant A G K K A K K P A K A A A] | 0.0147 ± 0.00057 | 0.0114 ± 0.0028 | 0.00507 ± 0.00099 | 0.00539 ± 0.00095 | 0.000585 ± 4.5e-05 | 0.000856 ± 8.9e-06 | 0.000181 | 0.000692 ± 7.3e-06 |
| SKGTLVQTKGTGA [Unmod H1 variant S K G T L V Q T K G T G A] | 0.0193 ± 0.0038 | 0.0147 ± 0.00052 | 0.003939 ± 2.1e-05 | 0.0162 ± 0.0012 | 0.000812 ± 6.2e-05 | 0.0012 ± 2.4e-05 | 0.000211 ± 2.2e-06 | 0.00075 ± 7.9e-06 |
| GTGASGSFKLNKK [Unmod H1 variant G T G A S G S F K L N K K] | 0.01633 ± 0.00015 | 0.00986 ± 0.0013 | 0.00251 ± 5.1e-05 | 0.00539 ± 0.00089 | 0.000547 ± 1.9e-05 | 0.00114 ± 3e-05 | 0.0003926 ± 3.9e-06 | 0.00121 ± 3.2e-05 |
| LKKALAAAGYDVE [Unmod H1 variant L K K A L A A A G Y D V E] | 0.0162 ± 0.00021 | 0.0149 ± 0.00063 | 0.00322 ± 3.5e-05 | 0.004606 ± 3.8e-05 | 0.000982 ± 5.9e-05 | 0.001655 ± 1.6e-05 | 0.000861 ± 5.4e-05 | 0.001211 ± 1.2e-05 |
